Results filed as inconclusive are left out. Activity calls are given as the source filed them. The calls were made as follows: active = hit-call score of the fitted dose curve at least 0.9, where 1 is the maximum; inconclusive = response in the unintended direction; inactive = score below 0.9.
These compounds were tested on HMG-CoA synthase (HMGCS2), HMGCS2 (gene 3158) (assay: CLD_HMGCS2_48hr: CellzDirect (CLD) Gene Expression Assay for HMG-CoA synthase (HMGCS2) at 48 hours (AID 2283711)).
Procedure: CLD_48hr is a cell-based, multiplexed-readout assay that uses hepatocyte, a human liver primary cell, with measurements taken at 48 hours after chemical dosing in a 96-well plate.CLD_HMGCS2_48hr is one of 16 assay component(s) measured or calculated from the CLD_48hr assay. It is designed to make measurements of mRNA induction, a form of inducible reporter, as detected with chemiluminescence signals by Quantitative Nuclease Protection Assay (qNPA) technology.Data from the assay component CLD_HMGCS2_48hr was analyzed at the endpoint, CLD_HMGCS2_48hr, in the positive analysis fitting direction relative to DMSO as the negative control and baseline of activity. Using a type of inducible reporter, gain-of-signal activity can be used to understand changes in the reporter gene as they relate to the gene HMGCS2. Furthermore, this assay endpoint can be referred to as a primary readout. To generalize the intended target to other relatable targets, this assay endpoint is annotated to the lyase intended target family, where subfamily is HMG-CoA synthase.
Human hepatocyte cultures were treated daily for two consecutive days with fresh dosing solutions containing appropriate concentrations of the 320 ToxCast chemicals (chemical identities were blinded to CellzDirect and other ToxCast collaborators), vehicle control (0.2% DMSO), and positive control inducers as summarized in Table 1. Due to the large number of treatment groups and chemicals examined, the ToxCast chemicals were divided into two groups (spanning two independent cultures of hepatocytes from separate donor preparations (Hu778: ToxCast plates 1 and 2; Hu776: ToxCast plates 3 and 4). Each preparation of human hepatocyte cultures was treated with respective vehicle control, medium only control, set of six positive controls/reference chemicals for the five hepatic receptor pathways, and a subset of eight of the ToxCast chemicals (indoxacarb, pyrithiobac-sodium, norflurazon, cyhalofop-butyl, methomyl, thiram, acetochlor, and propiconazole). These replicate data, coupled with internal replicates designed within the blinded ToxCast chemical library, provided additional data to evaluate interindividual differences between hepatocyte preparations and their potential impact on chemical profiles.Cell morphology and integrity were evaluated using phase-contrast microscopy as an indicator of hepatocyte cell health (Tyson & Green, 1987). Cultures for each treatment group (i.e., media, vehicle [0.2% DMSO], positive control inducers [multiple concentrations], and the ToxCast chemicals [multiple concentrations]) were observed and cell morphology was assessed relative to vehicle control cultures at each harvest time point (0, 6, 24, or 48 h). […] Images were evaluated at the conclusion of the study to assess changes in cell integrity and account for the effects of chemical exposure on uncharacteristic changes in concentration-dependent gene expression profiles. The results from these determinations of apparent cytotoxicity were annotated (yes/no) alongside the corresponding qNPA data for reference.At the conclusion of each treatment period, hepatocyte cultures (96-well) were washed with 1 volume of HBSS, lysed by addition of 25 ul ArrayPlate lysis buffer (HTG, Tucson, AZ), and 70 ul/well of Denaturation Oil, denatured by incubation at 95C for 10 min, and frozen at approximately -70C until analysis by nuclease protection assay (qNPA) (Roberts et al., 2007). For qNPA analysis, cell lysates were thawed at 50C for approximately 30 min, qNPA probes were added, and samples were incubated at 95C for 10 min to begin the detection process by denaturing the target RNA, dissociating the duplexes and secondary structure hybridization. At the conclusion of the hybridization period, S1 nuclease reagent was added to each sample to digest all nonprotected nucleotides at 50C for 60-90 min. […]

| Structure (SMILES) | AC50 | outcome |
| --- | --- | --- |
| CCCCOC(=O)C(C)Oc1ccc(Oc2ccc(C(F)(F)F)cn2)cc1 (centres undefined) | 0.263 µM (active) |  |
| CCCCC(CC)COC(=O)c1ccccc1C(=O)O (centres undefined) |  | inactive |
| CCOC(=O)[C@H](C)Oc1ccc(Oc2nc3ccc(Cl)cc3o2)cc1 |  | inactive |
| CCC(C)OC(=O)N1CCCCC1CCO (centres undefined) |  | inactive |
| CCCN(CCC)C(=O)SCC |  | inactive |
| Oc1ccc(C(c2ccc(O)cc2)C(Cl)(Cl)Cl)cc1 |  | inactive |
| Cc1nn(C)c(Oc2ccccc2)c1C=NOCc1ccc(C(=O)OC(C)(C)C)cc1 |  | inactive |
| CCOC(=O)C(C)Oc1ccc(Oc2cnc3cc(Cl)ccc3n2)cc1 (centres undefined) | 6.86 µM (active) |  |
| CCCOC(=O)c1ccc(C(=O)OCCC)nc1 | 0.269 µM (active) |  |
| COC(=O)c1cccc(C)c1S(=O)(=O)NC(=O)Nc1nc(OCC(F)(F)F)nc(N(C)C)n1 |  | inactive |
| c1ccc2[nH]c(-c3cscn3)nc2c1 |  | inactive |
| CCCCCCC(C)OC(=O)COc1nc(F)c(Cl)c(N)c1Cl (centres undefined) |  | inactive |
| CCSC(=O)N(CC(C)C)CC(C)C |  | inactive |
| COC(=O)c1ccccc1S(=O)(=O)NC(=O)Nc1nc(OC(F)F)cc(OC(F)F)n1 |  | inactive |
| CSC(=O)c1cccc2nnsc12 |  | inactive |
| COc1nc(C)nc(NC(=O)NS(=O)(=O)c2ccccc2OCCCl)n1 |  | inactive |
| OB(O)O |  | inactive |
| O=C(O)C1(C(=O)Nc2ccc(Cl)cc2Cl)CC1 |  | inactive |
| CCC(O)=C1C(=O)CC(C(=O)O)CC1=O (centres undefined) |  | inactive |
| COC(=O)c1c(Cl)nn(C)c1S(=O)(=O)NC(=O)Nc1nc(OC)cc(OC)n1 |  | inactive |
| CC(C)(C)[C@@H](O)[C@@H](Cc1ccc(Cl)cc1)n1cncn1 |  | inactive |
| CCCCOCCOCCOCc1cc2c(cc1CCC)OCO2 |  | inactive |
| CCCCOC(=O)[C@@H](C)Oc1ccc(Oc2ccc(C(F)(F)F)cn2)cc1 |  | inactive |
| CCCOC(=O)NCCCN(C)C |  | inactive |
| c1ccc(Nc2ccccc2)cc1 |  | inactive |
| COC(=O)c1ccccc1C(=O)O |  | inactive |
| CCOC(=O)C(C)Oc1ccc(Oc2nc3ccc(Cl)cc3o2)cc1 (centres undefined) |  | inactive |
| C#CCOC(=O)[C@@H](C)Oc1ccc(Oc2ncc(Cl)cc2F)cc1 |  | inactive |
| COc1c(Cl)ccc(Cl)c1C(=O)O | 0.00707 µM (active) |  |

— PubChem BioAssay (EPA / NIEHS)
